Results filed as inconclusive are left out. Entries that show only a call come without a potency. Active and inactive are the calls of the source. Unless noted, calls follow the shape of the dose curve; as a rule, active = well fitted curve in the direction sought with a large enough effect; inconclusive = small, poorly fitted or top-dose-only effect, or another doubt; inactive = no such curve, though single readings can be large; an effect the other way counts as inactive or inconclusive.

Assay [1] has as its target ATP-dependent 6-phosphofructokinase (Trypanosoma brucei brucei) (UniProt O15648). As to the kind of experiment: qHTS Assay to Find Inhibitors of T. brucei phosphofructokinase: hit validation (AID 492961).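 Also: luminescence reports ADP formed as PFK phosphorylates fructose-6-phosphate with ATP; series mostly up to about 51 µM.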 The method in brief:
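PFK 1.25 nM, F6P 0.5 mM, ATP 0.1 mM, MgCl2 5 mM, 0.1 M TEA pH 8.0, Tween20 0.01%, BSA 0.1%; 45 min RT. ADP-Glo two-step detection, luminescence. qHTS titration; curve fitting with curve-class categorization.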

Assay [2] in a line: Validation screen for small molecules that induce genotoxicity in human embryonic kidney (HEK293T) cells expressing luciferase-tagged ELG1 (AID 493106). A digest of the protocol: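 In this validation screen, increased ELG1-luciferase signal flags compounds causing genetic stress. HEK293T reporter cells are treated 16 hr (37 °C, 5% CO2), developed with ONE-Glo for 30 min at room temperature, and imaged on a CCD-based reader.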

Assay [3] addresses ATPase family AAA domain-containing protein 5 (Homo sapiens) (UniProt Q96QE3). Briefly: Validation screen for small molecules that inhibit ELG1-dependent DNA repair in human embryonic kidney (HEK293T) cells expressing luciferase-tagged ELG1 (AID 493107). Also: nearly all actives have a fitted effect of over 70% in size. Also: potency is read from the fitted curve at half-maximal effect. From the text:
NIH Molecular Libraries Probe Production Network [MLPCN]
(§1) NIH Chemical Genomics Center [NCGC]
Assay Provider: Kyungjae Myung, NHGRI, NIH
Keywords: MLPCN, qHTS, NCGC, genotoxicity, cancer
Cancer cells divide rapidly compared to normal cells in the body. During cell division, cancer cells need to duplicate their genome by DNA replication. The failure of genome duplication leads to cancer cells' death. Therefore, inhibitors of DNA replication could specifically kill cancer cells. Based on this concept, many chemotherapeutic agents were developed and have been used to treat cancer patients. However, there are a limited number of agents available in the clinical setting, and some of those that do exist have low efficacy and severe side effects. Therefore, if we can find the compounds that effectively block DNA replication either by directly damaging DNA or by inhibiting other cellular mechanisms, the options for cancer treatment will be broadened. With this in mind, we developed a quantitative high-throughput ELG1-luciferase reporter gene assay. Small molecules that specifically block ELG1 function in response to DNA damage can be identified by monitoring the suppression of luciferase activity. Since ELG1 defines a pathway for repairing DNA damage, agents blocking ELG1 function can be used to sensitize cancer cells to chemotherapeutic agents whose mechanism of action involves the induction of DNA damage.
For genotoxicity screening, 2,000 cells in 4 uL/well were dispensed into white, solid-bottom 1536-well plates using a solenoid-based dispenser. Following transfer of 1 uL 5-Fluorouridine and 23 nL compound or DMSO vehicle by a pin tool, the plates were incubated 16 hr at 37 °C and 5% CO2. 5 ul ONE-Glo (Promega) was then added to each plate and following a 30 min incubation at room temperature, luciferase activity was quantified on a ViewLux CCD-based plate reader.

The target in assay [4] is Thyrotropin-releasing hormone receptor (Homo sapiens) (UniProt P34981). Briefly: qHTS for Small Molecule Agonists and Allosteric Enhancers of Human TRH Receptor: Validation Screen for Agonists (AID 493127;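 active = calcium activation more than 3 SD above the typical response in the agonist read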;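 also: intracellular calcium rise by fluo-8 fluorescence before TRH EC20 addition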). As to conditions: TRH receptor agonist cell assay; at 2 µM; stronger effect = higher value. A digest of the protocol:
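Kinetic fluorescence assay of agonist-induced calcium release: overnight-plated TRHR cells, room-temperature fluo-8 loading, baseline then compound addition with per-second reads.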
On the technique in general: Quantitative high-throughput screening tests each substance at several concentrations.

Assay [5] concerns the target Galactokinase (Homo sapiens) (UniProt P51570). Briefly: qHTS Validation Assay for Inhibitors of Human Galactokinase (GALK) (AID 493189). A digest of the protocol: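 GALK (5 nM) with 35 uM ATP and 100 uM galactose in HEPES pH8.0, MgCl2, NaCl, DTT, BSA; 1 h at room temperature. Residual ATP read by Kinase-Glo Plus luminescence after 10 min.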
The nature of assay [6]: Validation screen for small molecules that induce DNA re-replication in SW480 colon adenocarcinoma cells (AID 504364).
Description: H Molecular Libraries Probe Production Network [MLPCN]
as §1
Assay Provider: Melvin DePamphilis, NICHD, NIH
Eukaryotic cells normally restrict genome duplication to once per cell division. When this process is aberrant, DNA re-replication occurs when cells reinitiate DNA replication before the first round of replication is complete. DNA re-replication induces the DNA damage response, arrests cell proliferation, and triggers apoptosis. The cell cycle components cyclin A, Cdt-1, Cdc6 and geminin are critical regulators of this process and their misregulation results in DNA re-replication in normal and cancer cells. To identify compounds that induce re-replication in normal cells, an image-based assay was used to measure DNA content of nuclei, as detected by the fluorescent DNA binding dye, Hoechst. Cell nuclei were imaged by a fluorescence scanning plate imager and compounds that induce DNA re-replication were identified by the increase of nuclei with elevated fluorescence intensity.#
For screening, 250 cells in 5 uL/well were dispensed into black clear 1536-well plates (Aurora) using a solenoid-based dispenser. Following transfer of 23 nL compound or DMSO vehicle by a pin tool, the plates were incubated 48 hr at 37 C and 5% CO2. After addition of 1 uL/well Hoescht stain, the plates were incubated 40 min at 37 C, 5% CO2 and total intensity of fluorescent objects (nuclei) were enumerated by an Acumen Explorer Ex3 (TTP LabTech) fluorescence scanning plate imager (405 nm excitation, 500-530 nm emission).
Keywords: NIH Roadmap, MLPCN, MLI, MLSMR, qHTS, NCGC, DNA replication, cancer

Assay [7] in a line: Nrf2 qHTS screen for inhibitors: Validation (AID 493153; active = well fitted inhibition curve with a large enough effect in the main read-out, with a control signal flat, not every such curve was filed as active). The settings on record: viability change: measured here: cytotoxicity max response. The method in brief: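 In this counterscreened reporter format, each well gives two signals: CellTiter-Fluor fluorescence for cytotoxicity and ARE-luciferase luminescence for Nrf2 function. A549 ARE_Fluc cells in 5% FBS OPTI-MEM were exposed to compound titrations for 18-24 h.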

Assay [8] has as its target Peptidyl-prolyl cis-trans isomerase NIMA-interacting 1 (Homo sapiens) (UniProt Q13526). As to the kind of experiment: qHTS Validation Assay to Find Inhibitors of Pin1 (AID 504536; active = well fitted inhibition curve with a large enough effect in the polarisation, with a control signal flat, not every such curve was filed as active; the % refers to the polarisation). A digest of the protocol:
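Fluorescence polarization competition: compounds (titration) displace HiFluor-488-labeled Pin1-1b peptide from Pin1 (0.3 uM final) in pH 7.5 HEPES buffer with DTT, 10 min at room temperature; %Activity normalized to no-enzyme wells, curves fitted.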

In assay [9] the target is Phosphoglycerate kinase, glycosomal (Trypanosoma brucei brucei) (UniProt P07378). As to the kind of experiment: qHTS Validation Assay to Find Inhibitors of Phosphoglycerate Kinase (AID 504547). The method in brief:
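In TEA buffer (100mM, pH 7.6) containing 5mM MgCl2 and 0.01% Tween-20, the GAPDH-coupled PGK reaction proceeded for 60 minutes at room temperature before a single luminescence reading using Kinase-Glo Plus.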

The nature of assay [10]: qHTS for Inhibitors of Cell Surface uPA Generation: Validation Assay (AID 493164).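 Also: RAW 264.7 macrophage cells exposed to compound for 18 h.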 The method in brief:
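Compounds are titrated over seven points (2.45 nM–38.3 uM final) onto pre-plated RAW 264.7 cells and incubated for 18 h. Retained intracellular ATP, measured with ATP-Lite, indicates blocked lethal factor entry.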

Chain of ATPase family AAA domain-containing protein 5 (Homo sapiens) (Q96QE3 whole entry, looked up, the tested form may be a part): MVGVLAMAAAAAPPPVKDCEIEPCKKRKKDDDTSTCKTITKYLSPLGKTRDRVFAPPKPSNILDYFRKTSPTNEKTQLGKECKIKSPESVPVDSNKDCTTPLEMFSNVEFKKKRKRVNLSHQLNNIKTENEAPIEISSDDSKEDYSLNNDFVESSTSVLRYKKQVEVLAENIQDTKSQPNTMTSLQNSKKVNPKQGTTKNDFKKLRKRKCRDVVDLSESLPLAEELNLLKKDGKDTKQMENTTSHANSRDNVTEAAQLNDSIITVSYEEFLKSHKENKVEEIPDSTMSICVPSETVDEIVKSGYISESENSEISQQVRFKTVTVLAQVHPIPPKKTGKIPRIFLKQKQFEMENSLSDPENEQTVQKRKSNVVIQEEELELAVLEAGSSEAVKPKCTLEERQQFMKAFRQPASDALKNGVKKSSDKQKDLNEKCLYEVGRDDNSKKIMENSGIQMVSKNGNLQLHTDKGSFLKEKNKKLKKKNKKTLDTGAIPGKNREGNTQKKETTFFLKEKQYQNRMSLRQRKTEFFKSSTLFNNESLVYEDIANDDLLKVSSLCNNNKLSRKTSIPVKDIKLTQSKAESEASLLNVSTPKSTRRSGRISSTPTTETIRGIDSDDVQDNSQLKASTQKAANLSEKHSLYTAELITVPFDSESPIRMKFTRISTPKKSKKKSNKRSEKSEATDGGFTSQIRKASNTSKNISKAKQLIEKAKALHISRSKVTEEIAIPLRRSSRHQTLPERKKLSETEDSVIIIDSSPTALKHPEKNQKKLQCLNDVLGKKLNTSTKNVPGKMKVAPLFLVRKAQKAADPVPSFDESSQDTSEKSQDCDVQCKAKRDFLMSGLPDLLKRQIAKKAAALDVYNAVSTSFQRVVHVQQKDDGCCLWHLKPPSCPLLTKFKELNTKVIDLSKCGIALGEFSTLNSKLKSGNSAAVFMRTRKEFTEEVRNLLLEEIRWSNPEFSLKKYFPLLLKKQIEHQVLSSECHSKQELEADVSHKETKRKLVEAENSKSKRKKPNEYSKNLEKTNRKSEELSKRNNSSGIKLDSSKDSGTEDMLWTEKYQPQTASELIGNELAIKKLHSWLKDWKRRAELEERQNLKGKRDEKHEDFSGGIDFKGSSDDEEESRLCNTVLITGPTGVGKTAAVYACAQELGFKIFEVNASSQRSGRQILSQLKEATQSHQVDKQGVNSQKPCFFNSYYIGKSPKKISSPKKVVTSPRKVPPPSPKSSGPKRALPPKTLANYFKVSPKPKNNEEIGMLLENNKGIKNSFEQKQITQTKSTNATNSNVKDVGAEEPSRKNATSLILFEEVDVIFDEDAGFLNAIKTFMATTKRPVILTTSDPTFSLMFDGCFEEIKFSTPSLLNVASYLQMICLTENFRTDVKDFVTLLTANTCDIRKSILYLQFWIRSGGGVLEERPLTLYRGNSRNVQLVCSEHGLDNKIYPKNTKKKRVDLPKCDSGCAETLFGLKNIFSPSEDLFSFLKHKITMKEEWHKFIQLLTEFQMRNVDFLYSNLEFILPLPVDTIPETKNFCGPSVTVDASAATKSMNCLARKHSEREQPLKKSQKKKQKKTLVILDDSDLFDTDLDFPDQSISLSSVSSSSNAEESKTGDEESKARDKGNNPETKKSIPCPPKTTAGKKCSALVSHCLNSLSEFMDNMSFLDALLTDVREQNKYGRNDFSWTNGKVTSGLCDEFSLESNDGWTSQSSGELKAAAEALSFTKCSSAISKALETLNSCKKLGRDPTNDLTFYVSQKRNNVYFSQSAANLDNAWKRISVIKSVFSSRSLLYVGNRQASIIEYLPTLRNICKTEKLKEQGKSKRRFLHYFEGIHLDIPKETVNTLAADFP
Chain of ATP-dependent 6-phosphofructokinase (Trypanosoma brucei brucei) (O15648 whole entry, looked up): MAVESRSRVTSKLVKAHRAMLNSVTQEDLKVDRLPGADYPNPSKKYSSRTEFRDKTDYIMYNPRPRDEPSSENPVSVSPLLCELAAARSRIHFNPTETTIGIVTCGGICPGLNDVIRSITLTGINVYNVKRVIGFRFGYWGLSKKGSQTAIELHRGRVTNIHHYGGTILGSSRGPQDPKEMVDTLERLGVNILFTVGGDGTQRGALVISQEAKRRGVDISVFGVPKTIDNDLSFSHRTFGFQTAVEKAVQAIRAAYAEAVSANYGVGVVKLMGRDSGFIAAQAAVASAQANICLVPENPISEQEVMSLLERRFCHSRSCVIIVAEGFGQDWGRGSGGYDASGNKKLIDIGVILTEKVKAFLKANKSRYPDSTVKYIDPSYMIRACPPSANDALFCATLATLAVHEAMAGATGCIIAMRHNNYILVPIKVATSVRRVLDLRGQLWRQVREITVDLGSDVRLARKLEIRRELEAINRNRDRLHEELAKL
Chain of Peptidyl-prolyl cis-trans isomerase NIMA-interacting 1 (Homo sapiens) (Q13526 whole entry, looked up): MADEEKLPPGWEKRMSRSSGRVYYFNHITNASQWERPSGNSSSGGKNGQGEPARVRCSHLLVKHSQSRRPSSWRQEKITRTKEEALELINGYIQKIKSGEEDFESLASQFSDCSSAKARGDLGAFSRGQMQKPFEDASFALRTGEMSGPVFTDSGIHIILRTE
Chain of Phosphoglycerate kinase, glycosomal (Trypanosoma brucei brucei) (P07378 whole entry, looked up): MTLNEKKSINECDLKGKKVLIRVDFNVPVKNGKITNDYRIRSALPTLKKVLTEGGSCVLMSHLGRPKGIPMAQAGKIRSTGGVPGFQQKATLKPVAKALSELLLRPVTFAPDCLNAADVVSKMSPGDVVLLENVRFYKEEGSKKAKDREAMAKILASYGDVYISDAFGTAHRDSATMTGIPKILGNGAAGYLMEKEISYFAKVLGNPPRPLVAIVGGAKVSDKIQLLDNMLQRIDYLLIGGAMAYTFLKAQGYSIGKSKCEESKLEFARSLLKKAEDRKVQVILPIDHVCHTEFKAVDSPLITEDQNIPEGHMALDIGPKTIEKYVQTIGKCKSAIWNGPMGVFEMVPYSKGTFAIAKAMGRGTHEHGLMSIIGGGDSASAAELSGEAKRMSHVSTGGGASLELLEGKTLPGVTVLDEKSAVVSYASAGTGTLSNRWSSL
Chain of Galactokinase (Homo sapiens) (P51570 whole entry, looked up): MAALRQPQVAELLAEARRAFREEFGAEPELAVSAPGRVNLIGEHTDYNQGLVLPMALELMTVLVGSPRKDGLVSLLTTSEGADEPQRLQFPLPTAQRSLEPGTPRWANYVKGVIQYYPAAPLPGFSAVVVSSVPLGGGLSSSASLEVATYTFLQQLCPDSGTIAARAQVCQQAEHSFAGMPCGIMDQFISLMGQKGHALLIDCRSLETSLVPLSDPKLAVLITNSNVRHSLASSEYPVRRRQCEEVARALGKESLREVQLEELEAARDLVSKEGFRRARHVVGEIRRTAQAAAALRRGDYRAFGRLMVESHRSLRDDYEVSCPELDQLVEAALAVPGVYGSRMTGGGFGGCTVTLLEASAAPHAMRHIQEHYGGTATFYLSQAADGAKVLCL
Chain of Thyrotropin-releasing hormone receptor (Homo sapiens) (P34981 whole entry, looked up): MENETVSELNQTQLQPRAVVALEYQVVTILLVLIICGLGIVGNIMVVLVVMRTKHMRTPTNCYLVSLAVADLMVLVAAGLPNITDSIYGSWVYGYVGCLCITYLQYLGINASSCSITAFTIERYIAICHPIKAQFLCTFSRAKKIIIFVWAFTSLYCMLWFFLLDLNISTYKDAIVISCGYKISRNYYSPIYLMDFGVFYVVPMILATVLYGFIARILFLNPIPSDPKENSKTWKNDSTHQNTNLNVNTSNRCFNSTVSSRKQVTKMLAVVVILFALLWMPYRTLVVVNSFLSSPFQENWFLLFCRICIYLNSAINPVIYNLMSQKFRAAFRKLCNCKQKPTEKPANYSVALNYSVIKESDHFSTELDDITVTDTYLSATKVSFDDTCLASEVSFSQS

Take `CN1CCc2cc(Cl)c(O)cc2[C@H]2c3ccccc3CC[C@@H]21`: the Potency entry in assay [1] was “inactive”.
`C[N+]1(CCC(C(N)=O)(c2ccccc2)c2ccccc2)CCCCC1`: in assay [1], the Potency result was “inactive”.
Turning to `C[C@]12C=CC(=O)C=C1CC[C@@H]1[C@@H]2CC[C@@]2(C)[C@H]1CC[C@]2(C)O`, the Potency entry in assay [1] is “inactive”.
Consider `NCc1cccnc1`, for which the Potency entry in [1] was “inactive”.
As to `CC[C@]1(O)CC[C@H]2[C@@H]3CCC4=CCCC[C@@H]4[C@H]3CC[C@@]21C`, in assay [1], the Potency entry was “inactive”.
The same measure, in the same setting: with `O=C(CCCN1CCC(n2c(=O)[nH]c3ccccc32)CC1)c1ccc(F)cc1` the entry was “inactive”; with `CC(C)NCC(O)c1ccc(N)c(C#N)c1` (stereo unspecified), “inactive”.
For `ClC1=C(Cl)C2(Cl)C(CBr)CC1(Cl)C2(Cl)Cl` (stereo unspecified), the Potency result in [1] was “inactive”.
With `CC[C@H]1CN2CCc3cc(OC)c(OC)cc3[C@@H]2C[C@@H]1C[C@H]1NCCc2cc(OC)c(OC)cc21`, the result in assay [2] was inactive. Moreover, the Potency in assay [3] is 0.259 µM (active).
As for `CN1C[C@@H](NS(=O)(=O)N(C)C)C[C@@H]2c3cccc4c3c(cn4C)C[C@H]21`, in assay [1], the Potency entry is “inactive”.
For the molecule `c1ccc2nc(N3CCNCC3)ccc2c1`, in [4], the activation was -0.562% (inactive). The molecule was classed as inactive in assay [5] and in assay [6].
Turning to `CCN(CC)CCOC(=O)C(C)(c1ccccc1)c1ccccc1`, the Potency result in [1] was “inactive”.
In the case of `O=c1n(Cl)c(=O)n(Cl)c(=O)n1Cl`, in [1], the Potency result is “inactive”.
In the case of `CC(N)C(=O)OC(C)(C)Cc1ccc(Cl)cc1` (stereo unspecified), the outcome in assay [5] and in assay [6] was inactive.
With `C[C@H]1C(=O)O[C@@H]2CCN3CC=C(COC(=O)[C@](C)(O)[C@]1(C)O)[C@H]23`, in [1], the Potency entry is “inactive”.
Consider `O=C(NC(=O)c1c(F)cccc1F)Nc1cc(Cl)c(OC(F)(F)C(F)C(F)(F)F)cc1Cl` (stereo unspecified), for which the Potency result in assay [1] was “inactive”.
With `N#Cc1nn(-c2c(Cl)cc(C(F)(F)F)cc2Cl)c(N)c1S(=O)C(F)(F)F` (stereo unspecified), the Potency result in assay [1] is “inactive”.
For `CC(C)[N+](C)(CCC(C(N)=O)(c1ccccc1)c1ccccc1)C(C)C`, the Potency result in assay [1] is “inactive”.
Turning to `COc1ccc(C(=O)N2CCCC2=O)cc1`, the molecule was called inactive in assay [2], in [7], in [5], in [6], in assay [8] and in assay [9]. Further, in assay [3], the Potency result is “inactive”. Further, in assay [4], the activation was 0.812% (inactive). Also, the viability change in assay [7] is -4.73%.
With `CC(C)(C)OC(=O)c1ncn2c1[C@@H]1CCCN1C(=O)c1c(Br)cccc1-2`, the Potency result in assay [1] is “inactive”.
Consider `COC(=O)C1=C(C)NC(C)=C(C(=O)OC)C1c1ccccc1[N+](=O)[O-]`, for which the Potency in assay [3] was 18.3 µM (active).
Consider `CCOC(=O)NC(O)C(Cl)(Cl)Cl` (stereo unspecified), for which the Potency result in assay [1] was “inactive”.
As to `NC(=O)CN1CCCC1=O`, the Potency entry in assay [1] and in assay [3] was “inactive” in each case. Also, the result in assay [2], in [7], in assay [10], in [5], in assay [6] and in [8] was inactive. In [9], the molecule was classed as inactive. Further, in assay [4], the activation is -0.312% (inactive). Also, the viability change in assay [7] was -6.84%.
With `CNC(=O)Oc1cccc2ccccc12`, the Potency entry in [1] was “inactive”.
As to `COC(=O)C1=CCCN(C)C1`, the molecule was classed as inactive in [2], in [7], in [10], in [5], in assay [6] and in assay [8]. Also, the outcome in assay [9] was inactive. Moreover, the Potency entry in assay [3] is “inactive”. Moreover, the viability change in assay [7] is -1.14%.
Take `NC(=O)OCCCc1ccccc1`: in assay [1], the Potency result is “inactive”.
For `C[N+](C)(C)CCOC(=O)C(O)(c1ccccc1)c1ccccc1`, the Potency entry in assay [1] was “inactive”.
For the molecule `CCCCCCCCC(=O)NCc1ccc(O)c(OC)c1`, the molecule was classed as inactive in [5] and in assay [6].
For the molecule `Cc1ccc(N=CN(C)C=Nc2ccc(C)cc2C)c(C)c1`, the Potency result in assay [1] was “inactive”.
Take `O=C(O)c1nn(Cc2ccc(Cl)cc2Cl)c2ccccc12`: the Potency entry in [1] and in assay [3] was “inactive” throughout. Besides, the molecule was classed as inactive in assay [2], in assay [10], in [5], in assay [6], in assay [8] and in [9]. The activation in assay [4] was 0.438% (inactive).
For the molecule `CNC(=O)NC(O)C(Cl)(Cl)Cl` (stereo unspecified), the Potency result in [1] is “inactive”.
As for `CC(C)C(Br)C(=O)NC(N)=O` (stereo unspecified), the Potency entry in [1] was “inactive”.

The values above are taken from PubChem BioAssay (NCATS).
